Our source for the outcome and AC50 values is PubChem BioAssay (EPA / NIEHS).

Several values for one entry are separate records, joined by “and”; a condition that tells them apart may be missing. Equal entries are not always repeated. Records with an inconclusive call do not appear. Where a structure was tested more than once in an assay, its records may differ in their call. Activity calls are given as the source filed them. Rule for the calls, unless noted: active = hit-call score of the fitted dose curve at least 0.9, where 1 is the maximum; inactive = score below 0.9.

Read-out in assay [1]: CD69, CD69 (gene 969)
Nature of the assay: BSK_SAg_CD69: BioMAP Diversity Plus: SAg Assay for CD69 Biomarker Activity (AID 2283089).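 For AC50: cell surface CD69 protein quantified by ELISA with fluorescence detection.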 The conditions noted are these: primary human HUVEC with PBMC; actives raise or lower the signal. The method in brief: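 ELISA, fluorescence read-out: CD69 on human umbilical vein endothelial cell + PBMC co-culture, 24 h post-dosing. Gain or loss of signal fitted bidirectionally against DMSO baseline.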

Read-out in assay [2]: Monocyte Chemoattractant Protein-1 (MCP1), CCL2 (gene 6347)
Nature of the assay: BSK_SAg_MCP1: BioMAP Diversity Plus: SAg Assay for Monocyte Chemoattractant Protein-1 (MCP1) Biomarker Activity (AID 2283090). The conditions noted are these: primary human HUVEC with PBMC; actives raise or lower the signal. The method in brief: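 MCP-1 levels in the endothelial–PBMC SAg co-culture were quantified by ELISA at 24 h post-dosing; both increases and decreases versus DMSO scored. Cytotoxicity monitored by SRB total protein in parallel cultures.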

Read-out in assay [3]: E-selectin (Homo sapiens) (UniProt P16581)
In words: BSK_SAg_Eselectin: BioMAP Diversity Plus: SAg Assay for Eselectin Biomarker Activity (AID 2283091). The conditions noted are these: primary human HUVEC with PBMC; actives raise or lower the signal. The method in brief: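 Co-culture: HUVEC + PBMC. Dose compound; 24 h. ELISA for E-selectin. Bidirectional fit vs DMSO.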

Read-out in assay [4]: Monokine induced gamma interferon (MIG), CXCL9 (gene 4283)
In words: BSK_SAg_MIG: BioMAP Diversity Plus: SAg Assay for Monokine induced gamma interferon (MIG) Biomarker Activity (AID 2283092). Conditions: primary human HUVEC with PBMC; actives raise or lower the signal. The method in brief: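 ELISA readout of MIG/CXCL9; primary human umbilical vein endothelial cells co-cultured with peripheral blood mononuclear cells; 24 h post-dose; gain/loss fit vs DMSO baseline.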

Assay [5] is described as follows: BSK_SAg_PBMCCytotoxicity: PBMC Cytotoxicity Assessment in the BioMAP Diversity Plus: SAg Assay (AID 2283093).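 For AC50: PBMC superantigen activated with SEB plus TSST-1 one hour after compound addition.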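 Note: PBMC viability measured as Alamar Blue reduction fluorescence at 546/580 nm; fitted both ways against DMSO so a hit may be loss or gain of signal.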 Conditions: primary human HUVEC with PBMC. An outline of the steps:
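Compound added to 75,000 PBMC/well for 1 h; SEB and TSST-1 then added at 20 ng/mL final each; 90 h incubation; Alamar Blue 6 h; read 546/580 nm ex/em. Activity fitted bidirectionally relative to DMSO baseline.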

Read-out in assay [6]: Interleukin-8 (IL8), CXCL8 (gene 3576)
Nature of the assay: BSK_SAg_IL8: BioMAP Diversity Plus: SAg Assay for Interleukin-8 (IL8) Biomarker Activity (AID 2283094). The conditions noted are these: primary human HUVEC with PBMC; actives raise or lower the signal. An outline of the steps: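 Human umbilical vein endothelial cells co-cultured with peripheral blood mononuclear cells; IL-8 measured by ELISA 24 h after chemical dosing. Bidirectional concentration-response fitting used DMSO as negative control and activity baseline.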

Assay [7] in a line: BSK_SAg_SRB: Viability Assessment in the BioMAP Diversity Plus: SAg Assay (AID 2283096).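 Note: cells read one day after compound addition; hits may be either gain or loss of signal compared with DMSO.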 The conditions noted are these: primary human HUVEC with PBMC. The method in brief:
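Total protein by sulforhodamine B staining, 24 h after dosing, in HUVEC–PBMC co-culture; DMSO-referenced bidirectional fitting.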

Assay [8] concerns the target human CYP2A6, CYP2A6 (gene 1548) (UniProt P11509). In words: NVS_ADME_hCYP2A6: NovaScreen (NVS) CYP450-related Enzyme Activity (ADME) Assay for human CYP2A6 (AID 2283099; active = hit-call score of the fitted dose curve at least 0.9, where 1 is the maximum). The method in brief:
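Fluorescent substrate turnover by recombinant CYP2A6 (insect cell source), 0.5 h read. Screen: 10 uM, duplicate; threshold hits (e.g. 30% inhibition) → singleton concentration-response, top 20 uM. Positive and negative controls on every plate.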

Assay [9] deals with human CYP2B6, CYP2B6 (gene 1555) (UniProt P20813). In words: NVS_ADME_hCYP2B6: NovaScreen (NVS) CYP450-related Enzyme Activity (ADME) Assay for human CYP2B6 (AID 2283101; active = hit-call score of the fitted dose curve at least 0.9, where 1 is the maximum). An outline of the steps: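 Fluorescence-based enzyme activity of recombinant human CYP2B6, measured 1 h post-dose against acetonitrile vehicle baseline. Screened at a single concentration of 10 uM in duplicate before concentration-response follow-up.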
Chain of human CYP2B6, CYP2B6 (gene 1555) (P20813 whole entry, looked up): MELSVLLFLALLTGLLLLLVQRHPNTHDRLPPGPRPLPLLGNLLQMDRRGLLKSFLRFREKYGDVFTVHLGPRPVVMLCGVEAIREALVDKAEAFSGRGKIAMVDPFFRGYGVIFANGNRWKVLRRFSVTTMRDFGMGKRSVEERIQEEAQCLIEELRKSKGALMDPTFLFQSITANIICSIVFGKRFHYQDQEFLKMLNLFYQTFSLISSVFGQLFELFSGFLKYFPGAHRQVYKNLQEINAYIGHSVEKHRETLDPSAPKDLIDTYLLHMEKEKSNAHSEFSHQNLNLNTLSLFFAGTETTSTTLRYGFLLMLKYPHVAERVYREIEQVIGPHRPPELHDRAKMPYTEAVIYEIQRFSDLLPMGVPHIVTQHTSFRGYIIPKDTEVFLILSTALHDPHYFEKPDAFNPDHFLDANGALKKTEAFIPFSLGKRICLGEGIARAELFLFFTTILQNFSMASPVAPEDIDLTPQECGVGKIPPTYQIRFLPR

Assay [10] addresses human CYP2C9, CYP2C9 (gene 1559) (UniProt P11712). In words: NVS_ADME_hCYP2C9: NovaScreen (NVS) CYP450-related Enzyme Activity (ADME) Assay for human CYP2C9 (AID 2283108; active = hit-call score of the fitted dose curve at least 0.9, where 1 is the maximum). An outline of the steps:
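Fluorescence readout of CYP2C9 activity (SF9-expressed human enzyme) at 0.75 h. The primary screen used 10 uM in duplicate, with concentration-response follow-up for actives; acetonitrile was the negative control.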

Assay [11] addresses Cytochrome P450 3A4 (Homo sapiens) (UniProt P08684). Nature of the assay: NVS_ADME_hCYP3A4: NovaScreen (NVS) CYP450-related Enzyme Activity (ADME) Assay for human CYP3A4 (AID 2283110; active = hit-call score of the fitted dose curve at least 0.9, where 1 is the maximum). The method in brief: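 Compounds were first screened in duplicate at 10 uM against recombinant CYP3A4 produced in insect cells, then actives were run in concentration series. Enzyme activity was measured by fluorescence after 0.33 hour, with acetonitrile as baseline.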

Assay [12] deals with human CYP19A1, CYP19A1 (gene 1588) (UniProt P11511). In words: NVS_ADME_hCYP19A1: NovaScreen (NVS) CYP450-related Enzyme Activity (ADME) Assay for human CYP19A1 (AID 2283098; active = hit-call score of the fitted dose curve at least 0.9, where 1 is the maximum;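 note: potency for inhibitors seen as loss of fluorescent enzyme signal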). An outline of the steps: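 Biochem, cell-free; recombinant enzyme + specific substrate; fluorescence intensity at 0.5 h post-dose; 10 uM duplicate primary, conc. series for actives; acetonitrile = negative control/baseline; positive and negative controls on every plate.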
Chain of human CYP19A1, CYP19A1 (gene 1588) (P11511 whole entry, looked up): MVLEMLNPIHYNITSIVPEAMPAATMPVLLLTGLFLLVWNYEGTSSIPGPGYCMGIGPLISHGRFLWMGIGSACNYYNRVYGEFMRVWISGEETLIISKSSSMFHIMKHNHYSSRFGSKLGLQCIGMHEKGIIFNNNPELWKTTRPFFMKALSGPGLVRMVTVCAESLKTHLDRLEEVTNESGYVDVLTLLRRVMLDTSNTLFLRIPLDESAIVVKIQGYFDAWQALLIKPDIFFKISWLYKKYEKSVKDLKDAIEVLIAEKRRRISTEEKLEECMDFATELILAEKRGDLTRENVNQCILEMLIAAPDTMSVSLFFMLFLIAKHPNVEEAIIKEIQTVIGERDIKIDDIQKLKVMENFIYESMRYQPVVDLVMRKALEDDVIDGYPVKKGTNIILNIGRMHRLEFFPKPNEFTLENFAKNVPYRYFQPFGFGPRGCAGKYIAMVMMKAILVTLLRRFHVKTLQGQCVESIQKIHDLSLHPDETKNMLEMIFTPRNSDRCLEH

A short description of assay [13]: BSK_SAg_Proliferation: Cell Proliferation Assessment in the BioMAP Diversity Plus: SAg Assay (AID 2283095).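 Note: relative cell number as total protein by SRB absorbance in sub-confluent culture.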 The conditions noted are these: primary human HUVEC with PBMC. The method in brief: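 Human umbilical vein endothelial cells co-cultured with peripheral blood mononuclear cells; total protein measured by sulforhodamine B staining (0.1% SRB after 10% TCA fixation), absorbance at 560 nm, at 96 h. Bidirectional fit against DMSO baseline.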

Assay [14] addresses human CYP2C8, CYP2C8 (gene 1558) (UniProt P10632). Nature of the assay: NVS_ADME_hCYP2C8: NovaScreen (NVS) CYP450-related Enzyme Activity (ADME) Assay for human CYP2C8 (AID 2283104). An outline of the steps:
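Recombinant human CYP2C8 with fluorogenic substrate, 0.5 h, fluorescence intensity; signal loss fitted versus acetonitrile. Screened in duplicate at 10 uM, then actives run in concentration-response up to 20 uM.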

The target of assay [15] is Cytochrome P450 2C19 (Homo sapiens) (UniProt P33261). In words: NVS_ADME_hCYP2C19: NovaScreen (NVS) CYP450-related Enzyme Activity (ADME) Assay for human CYP2C19 (AID 2283113; active = hit-call score of the fitted dose curve at least 0.9, where 1 is the maximum;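 note: potency for inhibition seen as loss of fluorescent signal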). An outline of the steps: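 Fluorescence intensity was measured 1 hour after chemicals were added to insect-cell-derived recombinant CYP2C19 with fluorogenic substrate. Decreased signal versus acetonitrile control was taken as reduced enzyme activity; initial testing used 10 uM in duplicate.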

Assay [16] deals with rat CYP1A2, Cyp1a2 (gene 24297) (UniProt P04799). Nature of the assay: NVS_ADME_rCYP1A2: NovaScreen (NVS) CYP450-related Enzyme Activity (ADME) Assay for rat CYP1A2 (AID 2283115; active = hit-call score of the fitted dose curve at least 0.9, where 1 is the maximum). An outline of the steps:
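Cell-free recombinant rat enzyme with fluorogenic substrate, read by fluorescence intensity 1 hour after dosing. Loss of signal versus acetonitrile negative control; primary screen at 10 uM in duplicate, actives followed in concentration series.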

Chain of human CYP2C9, CYP2C9 (gene 1559) (P11712 whole entry, looked up): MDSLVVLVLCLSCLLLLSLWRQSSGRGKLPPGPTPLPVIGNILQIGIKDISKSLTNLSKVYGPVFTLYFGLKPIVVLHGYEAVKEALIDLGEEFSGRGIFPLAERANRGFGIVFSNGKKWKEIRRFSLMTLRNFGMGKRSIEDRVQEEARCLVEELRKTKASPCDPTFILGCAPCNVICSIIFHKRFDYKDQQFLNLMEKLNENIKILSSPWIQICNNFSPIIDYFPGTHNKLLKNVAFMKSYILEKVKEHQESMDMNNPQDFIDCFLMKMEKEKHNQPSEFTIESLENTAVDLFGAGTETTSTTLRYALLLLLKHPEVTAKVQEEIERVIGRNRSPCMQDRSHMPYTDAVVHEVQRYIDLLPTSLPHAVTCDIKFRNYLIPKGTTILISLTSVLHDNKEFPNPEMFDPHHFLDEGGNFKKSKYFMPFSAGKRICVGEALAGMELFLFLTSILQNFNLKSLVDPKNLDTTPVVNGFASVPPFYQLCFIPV
Chain of E-selectin (Homo sapiens) (P16581 whole entry, looked up): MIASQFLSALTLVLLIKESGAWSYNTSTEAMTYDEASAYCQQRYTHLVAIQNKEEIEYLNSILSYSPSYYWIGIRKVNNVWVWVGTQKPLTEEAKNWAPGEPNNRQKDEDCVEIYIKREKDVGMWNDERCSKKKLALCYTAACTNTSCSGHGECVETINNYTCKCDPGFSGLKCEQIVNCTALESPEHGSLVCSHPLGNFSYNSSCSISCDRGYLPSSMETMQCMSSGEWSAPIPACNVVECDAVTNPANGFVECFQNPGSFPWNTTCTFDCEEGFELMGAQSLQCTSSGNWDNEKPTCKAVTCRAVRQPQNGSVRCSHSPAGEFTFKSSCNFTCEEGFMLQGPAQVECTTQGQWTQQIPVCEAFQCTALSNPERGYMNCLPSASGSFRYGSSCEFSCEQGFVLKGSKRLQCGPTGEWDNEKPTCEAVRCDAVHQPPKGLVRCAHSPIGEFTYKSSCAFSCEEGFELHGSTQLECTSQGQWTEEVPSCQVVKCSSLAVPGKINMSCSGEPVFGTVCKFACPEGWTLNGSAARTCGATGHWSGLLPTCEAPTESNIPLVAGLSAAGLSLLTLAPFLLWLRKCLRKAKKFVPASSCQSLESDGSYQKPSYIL
Chain of human CYP2A6, CYP2A6 (gene 1548) (P11509 whole entry, looked up): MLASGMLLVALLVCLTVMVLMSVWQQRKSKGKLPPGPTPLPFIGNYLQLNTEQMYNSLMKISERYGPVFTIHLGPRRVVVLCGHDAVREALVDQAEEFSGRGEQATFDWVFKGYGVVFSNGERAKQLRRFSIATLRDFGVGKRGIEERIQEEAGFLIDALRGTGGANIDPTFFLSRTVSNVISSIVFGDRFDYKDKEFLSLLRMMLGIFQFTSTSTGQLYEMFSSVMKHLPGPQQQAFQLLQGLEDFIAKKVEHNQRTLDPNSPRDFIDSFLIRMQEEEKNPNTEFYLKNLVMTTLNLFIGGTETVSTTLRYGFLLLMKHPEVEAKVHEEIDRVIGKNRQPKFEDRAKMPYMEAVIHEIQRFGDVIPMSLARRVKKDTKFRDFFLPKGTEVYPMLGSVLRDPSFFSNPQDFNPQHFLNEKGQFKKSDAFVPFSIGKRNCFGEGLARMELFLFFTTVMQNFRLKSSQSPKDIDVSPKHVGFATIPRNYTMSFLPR
Chain of human CYP2C8, CYP2C8 (gene 1558) (P10632 whole entry, looked up): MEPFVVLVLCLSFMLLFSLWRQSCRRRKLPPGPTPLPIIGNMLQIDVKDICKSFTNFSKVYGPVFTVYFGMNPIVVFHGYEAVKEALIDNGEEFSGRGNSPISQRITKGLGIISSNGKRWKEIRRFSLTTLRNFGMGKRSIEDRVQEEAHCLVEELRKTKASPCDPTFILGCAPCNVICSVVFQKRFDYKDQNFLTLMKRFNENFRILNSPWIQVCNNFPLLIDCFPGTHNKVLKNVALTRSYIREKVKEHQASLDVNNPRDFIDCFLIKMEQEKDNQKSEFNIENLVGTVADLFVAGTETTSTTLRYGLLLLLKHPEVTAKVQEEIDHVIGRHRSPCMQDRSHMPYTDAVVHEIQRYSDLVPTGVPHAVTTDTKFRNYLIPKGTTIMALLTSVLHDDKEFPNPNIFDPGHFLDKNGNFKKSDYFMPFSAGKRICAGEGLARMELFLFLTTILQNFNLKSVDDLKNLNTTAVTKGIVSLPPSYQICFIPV
Chain of rat CYP1A2, Cyp1a2 (gene 24297) (P04799 whole entry, looked up): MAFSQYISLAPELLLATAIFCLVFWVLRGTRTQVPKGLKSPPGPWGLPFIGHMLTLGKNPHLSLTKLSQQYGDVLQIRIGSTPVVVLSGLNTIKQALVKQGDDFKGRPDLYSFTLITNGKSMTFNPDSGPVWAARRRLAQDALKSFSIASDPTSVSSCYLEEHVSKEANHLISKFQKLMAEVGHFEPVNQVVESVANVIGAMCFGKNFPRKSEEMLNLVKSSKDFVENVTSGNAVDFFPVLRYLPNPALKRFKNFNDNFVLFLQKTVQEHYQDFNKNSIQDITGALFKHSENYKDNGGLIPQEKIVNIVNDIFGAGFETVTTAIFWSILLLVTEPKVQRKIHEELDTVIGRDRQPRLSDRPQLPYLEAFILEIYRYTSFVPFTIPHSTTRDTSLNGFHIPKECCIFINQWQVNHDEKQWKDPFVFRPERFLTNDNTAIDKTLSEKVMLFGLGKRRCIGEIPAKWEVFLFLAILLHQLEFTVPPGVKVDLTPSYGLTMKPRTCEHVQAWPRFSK
Chain of Cytochrome P450 3A4 (Homo sapiens) (P08684 whole entry, looked up): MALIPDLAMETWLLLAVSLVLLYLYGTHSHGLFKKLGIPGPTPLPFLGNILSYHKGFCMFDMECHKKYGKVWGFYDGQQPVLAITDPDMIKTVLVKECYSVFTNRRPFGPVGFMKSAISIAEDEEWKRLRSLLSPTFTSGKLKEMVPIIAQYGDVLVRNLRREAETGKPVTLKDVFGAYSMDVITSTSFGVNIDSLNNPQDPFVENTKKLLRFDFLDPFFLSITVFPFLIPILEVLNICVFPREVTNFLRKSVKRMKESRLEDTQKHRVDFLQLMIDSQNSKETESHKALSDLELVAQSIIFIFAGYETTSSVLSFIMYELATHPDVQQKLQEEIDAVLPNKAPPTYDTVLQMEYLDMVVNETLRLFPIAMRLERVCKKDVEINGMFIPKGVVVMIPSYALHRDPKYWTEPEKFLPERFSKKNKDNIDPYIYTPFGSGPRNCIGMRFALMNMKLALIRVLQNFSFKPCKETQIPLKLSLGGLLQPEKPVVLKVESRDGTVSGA

Regarding `Cc1cc(Cl)ccc1OCC(=O)O`, the outcome in [1], in assay [2], in assay [3], in assay [4], in assay [5] and in [6] was inactive. Further, the result in [7] was inactive.

For the compound `COc1nc(NC(C)C)nc(NC(C)C)n1`, the result in assay [1], in assay [2], in assay [3], in assay [4], in assay [5] and in [6] was inactive. In assay [7], the result was inactive.

Regarding `CC(C)C1(C)N=C(c2nc3ccccc3cc2C(=O)O)NC1=O` (stereo not given), the outcome in assay [1], in [2], in assay [3], in assay [4], in [5] and in assay [6] was inactive. For the same compound, the outcome in assay [7] was inactive.

As to `CNC(=O)ON=CC(C)(C)SC`, the result in [1], in assay [2], in assay [3], in assay [4], in assay [5] and in [6] was inactive. For the same compound, the result in assay [7] was inactive.

One may read the AC50 as the concentration at which the activity in the assay is half-maximal. On to `C=CCC1=C(C)C(OC(=O)C2C(C=C(C)C)C2(C)C)CC1=O` (stereo not given), for which the AC50 is 30.1 µM (active) [middle of 4 runs] in assay [1]; 34.9 µM (active) [middle of 4 runs] in assay [2]; 32.6 µM (active) [middle of 4 runs] in [3]; 39.6 µM (active) [middle of 4 runs] in assay [4]; 34 µM (active) [middle of 4 runs] in [5]; 28.9 µM (active) [middle of 4 runs] in assay [6]. In addition, the AC50 in assay [7] is 32.1 µM (active) and 32.7 µM (active) and 36.2 µM (active); in [10] it was 7.07 µM (active) and 14.6 µM (active) and 6.76 µM (active). Further, the result in [7], in assay [8], in [9], in [10] and in assay [11] was inactive.

Regarding `Oc1ccccc1-c1ccccc1`, the outcome in assay [1], in [2], in assay [3], in [4], in assay [5] and in assay [6] was inactive. Further, the result in assay [7] was inactive. Also, the AC50 in assay [12] is 4.05 µM (active).

Regarding `Cc1ccc(-c2c(Cl)nc(C#N)n2S(=O)(=O)N(C)C)cc1`, the AC50 in [1] is 13.9 µM (active); in assay [2], 24.7 µM (active); in assay [3] it was 13.5 µM (active); in assay [4], 28.8 µM (active); in assay [6], 13.4 µM (active); in [13], 30 µM (active). The AC50 was 25 µM (active) in assay [7], 3.9 µM (active) in [14], 4.54 µM (active) in assay [10] and 7.38 µM (active) in assay [15]. For the same compound, the outcome in assay [5] and in [16] was inactive.

As to `COc1nc(C)nc(NC(=O)NS(=O)(=O)c2ccccc2CCC(F)(F)F)n1`, the result in assay [1], in [2], in assay [3], in assay [4], in assay [5] and in assay [6] was inactive. In addition, the result in assay [13], in assay [7] and in assay [10] was inactive.
